# Tb PFK inh = inhibitors of T. brucei phosphofructokinase. actives 0.17% (n = 330,000). Potency, µM (doses to about 57.5 µM), for the others: top-dose activity, negative = inhibition, hits mostly inhibitors. T. brucei PFK, ADP-Glo luminescence. AID 485367;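 note: 0% = uninhibited 1x PFK enzyme wells and -100% = no-enzyme wells; nearly all actives have a fitted effect of over 60% in size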
#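 PFK 1.25 nM, F6P 0.5 mM, ATP 0.1 mM, 0.1 M TEA pH 8.0, 5 mM MgCl2, 0.01% Tween20, 0.1% BSA; 45 min RT. ADP-Glo readout. qHTS titration up to 57 uM; curves fitted, compounds curve-classed.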
# USP2a inh = USP2a (human) protease inhibition; Potency, µM (titrated, usually from 38.3 µM), inactives show top-dose activity change, negative = inhibition, hits mostly inhibitors; actives 0.01% (n = 330,000); O75604; AID 463254; USP2 core, Ub-CHOP2 coupled fluorogenic reporter, 485/531;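 note: plate controls were DMSO wells for no effect and full inhibition by NEM control for full effect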
#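 Cell-free coupled assay: 10nM USP2 core preincubated 30min RT with compound in Tris-HCl pH 8.0/CaCl2/CHAPS buffer, then 25nM Ub-CHOP2 and 25nM reporter substrate; fluorescence (Ex 485/Em 531) read after 60min RT, normalized to NEM inhibition, concentration-response curves fitted.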
# GCN5L2 inh = GCN5L2 (KAT2A) acetyltransferase inhibition; Q92830; Potency, µM (top dose mostly 58.9 µM), inactives show top-dose activity change, negative = inhibition, most hits filed as inhibitors; AID 504327; actives 0.21% (n = 390,000); GCN5L2 HAT assay, ThioGlo1 CoA-SH fluorescence
#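 ThioGlo1-coupled HAT assay: 20nM GCN5L2, 70uM acetyl-CoA, 75uM H3(1-25) peptide, pH 7.5. Fluorescence read at 340/540nm at start and after 20 min at room temperature.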
# GLS inh = inhibitors of human glutaminase (GLS) | Potency, µM (doses to about 45.5 µM), without a hit: top-dose activity change, negative = inhibition, usual class: inhibitors | O94925 | actives 0.21% (n = 410,000) | GLS enzymatic activity, qHTS titration
# Target sequence (O94925 whole entry, looked up): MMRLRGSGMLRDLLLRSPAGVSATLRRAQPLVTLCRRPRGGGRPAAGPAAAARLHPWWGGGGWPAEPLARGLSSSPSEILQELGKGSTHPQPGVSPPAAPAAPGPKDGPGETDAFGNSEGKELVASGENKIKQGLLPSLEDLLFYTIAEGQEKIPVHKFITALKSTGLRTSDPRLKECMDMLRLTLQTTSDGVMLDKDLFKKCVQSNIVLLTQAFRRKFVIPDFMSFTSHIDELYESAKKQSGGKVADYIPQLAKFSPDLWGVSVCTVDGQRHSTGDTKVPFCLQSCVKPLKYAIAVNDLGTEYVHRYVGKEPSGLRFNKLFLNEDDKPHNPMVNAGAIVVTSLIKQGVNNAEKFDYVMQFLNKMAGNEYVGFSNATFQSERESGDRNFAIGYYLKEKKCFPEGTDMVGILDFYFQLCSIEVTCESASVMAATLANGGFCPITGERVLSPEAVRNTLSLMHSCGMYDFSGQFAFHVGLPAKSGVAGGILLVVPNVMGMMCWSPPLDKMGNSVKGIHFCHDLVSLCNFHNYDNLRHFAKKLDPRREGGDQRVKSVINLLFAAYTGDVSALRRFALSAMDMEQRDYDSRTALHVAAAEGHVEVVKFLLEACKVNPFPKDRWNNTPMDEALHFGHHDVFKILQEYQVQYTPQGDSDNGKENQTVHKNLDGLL
#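 Assay buffer: 45 mM KH2PO4 pH 8.2, 0.02% Tween-20. hKGA acts on L-glutamine (1 mM solution added); product glutamate is reported by an oxidase/peroxidase Amplex Red coupling, with fluorescence taken at baseline and 30 min.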
# PGK inhibitor = inhibitors of T. brucei phosphoglycerate kinase. Potency, µM (doses to about 57.5 µM), for inactives: at the highest dose activity change, negative = inhibition, actives largely listed as inhibitors. P07378. PGK/GAPDH coupled, Kinase-Glo luminescence, 60 min. actives 0.043% (n = 380,000); note: nearly all actives have a fitted effect of over 60% in size
#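 Luminescent ATP detection (Kinase-Glo Plus) follows a 60-minute room-temperature incubation, with wells lacking PGK as controls. Buffer: 100 mM TEA (pH 7.6), 5 mM MgCl2, 0.01% Tween-20. Coupling enzyme GAPDH (100 nM final) supplies unstable 1,3-BPG in-well.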
# An asterisk follows results filed as active; i = inactive; ? = inconclusive; nt = no result given; ! = not active in a repeat; [ ] = remark or other dose. A selection: hits, their analogues and other compounds. The true share with any hit is near 0.52%. Calls come from the whole dose curve; as a rule, active = well fitted curve in the direction sought with a large enough effect; inconclusive = small, poorly fitted or top-dose-only effect, or another doubt; inactive = no such curve, though single readings can be large; an effect the other way counts as inactive or inconclusive. Unless noted, % is set by controls: 0 for no effect and ±100 for the full control effect; potency is the fitted concentration of half-maximal effect.
SMILES,Tb PFK inh,USP2a inh,GCN5L2 inh,GLS inh,PGK inhibitor
O=C(C1CC1)N1CCN(c2ccc(O)cc2)CC1,0%,-6%,-5%,10µM*,1%
CCCCCCCCCCCCCCCCCCOP(=O)([O-])OC1CC[N+](C)(C)CC1,nt,nt,nt,0%[20 µM],nt
CN1CCN(c2ncncc2-c2cccnc2)CC1,nt,nt,0.89µM*,nt,nt
Oc1ccccc1N=Cc1sc2ccccc2c1Cl,-7%,-1%,-6%,22%,0%
O=C(Nc1ccc(C(=O)Nc2ccc(C(=O)Nc3ccc(S(=O)(=O)O)c4cc(S(=O)(=O)O)cc(S(=O)(=O)O)c34)cc2)cc1)Nc1ccc(C(=O)Nc2ccc(C(=O)Nc3ccc(S(=O)(=O)O)c4cc(S(=O)(=O)O)cc(S(=O)(=O)O)c34)cc2)cc1,nt,nt,16µM*!,nt,nt
CC1=C(C(=O)Nc2ccccc2)C(c2ccc(C(=O)O)cc2)n2nc(SCC(=O)c3ccc(C)cc3)nc2N1 (stereo not drawn),nt,nt,-4%,-1%,i
C=Cc1c(C)/c2[n-]/c1=C\c1[n-]c(c(CC)c1C)/C=c1\[n-]c3c(c1C)C(=O)C(C(=O)[O-])C=3c1[n-]c(c(C)c1CCC(=O)[O-])\C=2.[Cu].[Na+].[Na+] (stereo not drawn),nt,nt,2.5µM*,-128%,nt
CCCN(CCC)c1nn2c(=O)c(C(=O)NCc3cccc(OC)c3)cnc2s1,nt,nt,-29%,2%,2%
CCCCCCCCCCCCCCSCC(=O)O,nt,nt,10µM*,nt,nt
C=CC(=O)N1C/C(=C/c2ccc(F)cc2)C(=O)/C(=C\c2ccc(F)cc2)C1,nt,nt,nt,10µM*,10µM*
Cc1occc1C(=O)N/N=C/c1ccc(N(C)C)cc1,?,3%,-4%,-5%,25µM*
CC(C)(C)OC(=O)N1CCC(c2c(C(=O)Nc3ccc4c(c3)OCO4)cnn2-c2ccc(F)cc2F)CC1,nt,nt,1%,1%,9%
CC(=O)NCCNc1ncnc2ccc(-c3ccoc3)cc12,nt,nt,25µM*,nt,nt
O=C(CN1CCN(c2ccccc2O)CC1)NC(=O)NC1CCCC1,-1%,-1%,-7%,2.8µM*,-1%
CCOc1cccc(/C=N/NC(=O)CC2C(=O)NN=C2C)c1O (stereo not drawn),-9%,-2%,-12%,5.6µM*,1%
CCOc1cc(C(=O)Nc2ccc3nc(Nc4cccc(Cl)c4)cc(C)c3c2)cc(OCC)c1OCC,nt,nt,-17%,3%,-5%
CC(C)CCCC(C)CCCC(C)CCCC(C)C(=O)O (stereo not drawn),nt,nt,11µM*,nt,nt
CC(CCc1ccccc1)NC(=O)CN1CCN(c2ccc(O)cc2)CC1 (stereo not drawn),-25%,1%,-10%,10µM*,-10%
C#CCOCCOCCOCCNc1nc(N2CCN(C(=O)CCCCCCCCCCNC(=O)[C@H](CCCCN)n3cc(C[C@@H](C)CC)nn3)CC2)nc(N2CCN(C(=O)CCCCCCCCCCNC(=O)[C@H](CCCN=C(N)N)n3cc(C[C@@H](C)CC)nn3)CC2)n1,?,10µM*,-13%,?,-5%
CN1C2CCC1/C(=C\c1ccc(F)cc1)C(=O)/C2=C/c1ccc(F)cc1,-8%,1%,-7%,6%,4%
COc1ccc(-c2nn(-c3ccccc3)cc2/C=N/NC(=O)c2ccc3c(c2)OCO3)cc1,1%,2%,-12%,nt,nt
Nc1nc2ccc(Br)cc2s1,nt,nt,nt,1%,-1%
COC(=O)c1ccc(NC(=O)CCc2c(C)nn(-c3ccc(N4CCCCC4)nn3)c2C)cc1,nt,nt,-9%,4%,i
COc1ccc2c(N)c(C(=O)NN)[nH]c2c1,0%,-2%,-5%,13µM*,0%
O=C(N/N=C/c1ccc(O)c(O)c1)c1cccc(S(=O)(=O)N2CCCCC2)c1,-18%,-1%,-1%,7.1µM*,-10%
SMILES,Tb PFK inh,USP2a inh,GCN5L2 inh,GLS inh,PGK inhibitor
CCN(c1ccc(OC)cc1)S(=O)(=O)c1ccc2[nH]c3c(c2c1)CCCCC3,nt,nt,-26%,10%,5%
CC(=O)C1=C(c2ccccc2)NC(=S)NC1c1ccc(O)c(O)c1 (stereo not drawn),28%,1%,-11%,8.9µM*,-4%
O=[N+]([O-])c1ccc(N2CCN(c3ccc(O)cc3)CC2)cn1,-17%,0%,1%,10µM*,-1%
COc1ccc(S(=O)(=O)Nc2c3ccccc3nc(=O)n2-c2ccccc2)cc1,-1%,0%,-3%,-2%,2%
O=C(c1ccccc1)c1ccc(O)c(O)c1O,nt,nt,nt,10µM*,?
COc1ccc(C(=O)O/N=C(\N)c2ccccn2)cc1,15µM*,-1%,-7%,1%,11µM*
C=CCc1cccc2cc(-c3nc4ccc(C(=O)O)cc4[nH]3)c(=O)oc12,nt,nt,?,-7%,-17%
COc1ccccc1Oc1coc2c(CN(C)C)c(O)ccc2c1=O,-2%,0%,-17%,-4%,i
O=C(Nc1cccc(C(F)(F)F)c1)c1ccc2snnc2c1,nt,nt,-3%,-3%,9%
CN(C)c1ccc(NC(N)=S)cc1,-5%,5%,-3%,14µM*,8%
Cc1ccc(C(CC(=O)Nc2cc(C)cc(C)c2)N2Cc3ccccc3C2=O)cc1 (stereo not drawn),nt,nt,-1%,1%,2%
O=C(C1=C(O)C(=O)N(c2nc3ccc(Cl)cc3s2)C1c1ccco1)c1ccco1 (stereo not drawn),0%,-16%,?,18µM*,-18%
S=c1ccss1,nt,nt,25µM*,nt,nt
CCOc1ccccc1C(=O)NC1CC2CCCC(C1)N2C1CC1 (stereo not drawn),-3%,10µM*,-9%,25%,1%
CC(=O)NC1C(=O)N(CCN2CCOCC2)c2ccc(C)cc21 (stereo not drawn),-25%,6%,3%,?,20µM*
Cc1ccc(NS(=O)(=O)c2ccc3c(c2)CC(=O)N3)c(C)c1,1%,0%,25µM*,17%,2%
Cc1[nH]c(=O)[nH]c(=S)c1C(=O)Nc1ccc(Cl)c(Cl)c1,nt,nt,nt,1.8µM*,-7%
CC1CCN(c2ncnc3c2cnn3-c2ccc(F)cc2)CC1,nt,nt,-15%,14%,10%
CCC(C)C1OC2(C=CC1C)CC1CC(C/C=C(\C)C(OC3CC(OC)C(OC4CC(OC)C(NC(C)=O)C(C)O4)C(C)O3)C(C)/C=C/C=C3\COC4C(O)C(C)=CC(C(=O)O1)C34O)O2 (stereo not drawn) (tested in a mixture with another compound),nt,nt,nt,-2%,nt
COc1ccc(OC)c(S(=O)(=O)N2CCC(c3ccncc3)CC2)c1,nt,nt,-2%,-11%,i
CCN(c1ccccc1)c1ncnc2c1cnn2-c1ccc(OC)cc1,nt,nt,-5%,-3%,5%
Oc1ccc(COC2CCCC2)c2cccnc12,-1%,1%,-9%,nt,nt
